Test in all cases: DAPPL (digital affinity profiling via proximity ligation, sequencing); 10 mM Tris-HCl pH 7.5, 50 mM NaCl, 1 mM DTT, 4% glycerol, room temperature, 30 min; GST-TFs on glutathione beads, 16-mer random dsDNA library, 0.1% formaldehyde crosslink after washing; high values mean tight binding
One assay has as its target T1, FEV (Homo sapiens, UniProt Q99581 1-238).
T1 sequence: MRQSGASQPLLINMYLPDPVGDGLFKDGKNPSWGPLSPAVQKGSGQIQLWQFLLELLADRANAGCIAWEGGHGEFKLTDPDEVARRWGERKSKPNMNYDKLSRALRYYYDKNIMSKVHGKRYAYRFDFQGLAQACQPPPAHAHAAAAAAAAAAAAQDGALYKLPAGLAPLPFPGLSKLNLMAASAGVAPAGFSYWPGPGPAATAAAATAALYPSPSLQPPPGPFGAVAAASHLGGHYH
To be noted: protein: recombinant; tags: N-terminal GST; dsDNA, one strand shown. In outline: (§1)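 A tag-only sample was pooled with DNA-barcoded human transcription factors that had been expressed in yeast as GST fusions and captured on glutathione beads. The pools were incubated for 30 min at room temperature with 200 nmole of a random double-stranded 16-mer DNA library in Tris/NaCl/DTT/glycerol buffer, then washed, crosslinked with 0.1% formaldehyde, proximity-ligated (BsaI/T4 ligase, 1 h, 37 °C), PCR-amplified and sequenced on an Illumina NextSeq500. Binding signal is each hexamer's read frequency for a factor divided by its frequency for the tag-only sample.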

The target of a further assay is ETV5 (Homo sapiens, UniProt P41161 1-510). To be noted: protein: recombinant; tags: N-terminal GST; dsDNA, one strand shown. In short, it runs like this:
as §1

In the next assay the target is HSF1 (Homo sapiens, UniProt Q00613 1-529). The settings on record: protein: recombinant; tags: N-terminal GST; chain copies: 3; dsDNA, one strand shown. In short, it runs like this: as §1
Sequence of HSF1 (Q00613 whole entry): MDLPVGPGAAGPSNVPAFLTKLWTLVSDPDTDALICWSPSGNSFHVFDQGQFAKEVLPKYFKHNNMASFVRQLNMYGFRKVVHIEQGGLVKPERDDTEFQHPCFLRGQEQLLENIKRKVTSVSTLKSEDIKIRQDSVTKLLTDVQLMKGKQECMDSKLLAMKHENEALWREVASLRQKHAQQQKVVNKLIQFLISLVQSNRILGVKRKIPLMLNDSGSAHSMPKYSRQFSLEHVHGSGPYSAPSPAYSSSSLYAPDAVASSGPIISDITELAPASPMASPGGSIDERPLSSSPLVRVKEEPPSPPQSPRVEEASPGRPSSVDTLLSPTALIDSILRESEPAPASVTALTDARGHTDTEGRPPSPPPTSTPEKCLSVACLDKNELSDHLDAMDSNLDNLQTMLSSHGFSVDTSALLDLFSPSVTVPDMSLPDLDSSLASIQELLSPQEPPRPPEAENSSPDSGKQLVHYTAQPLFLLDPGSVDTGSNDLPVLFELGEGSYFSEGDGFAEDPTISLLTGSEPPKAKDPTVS
For the next assay, the target named is T2, SPIC (Homo sapiens, UniProt Q8N5J4 1-248).
T2 sequence: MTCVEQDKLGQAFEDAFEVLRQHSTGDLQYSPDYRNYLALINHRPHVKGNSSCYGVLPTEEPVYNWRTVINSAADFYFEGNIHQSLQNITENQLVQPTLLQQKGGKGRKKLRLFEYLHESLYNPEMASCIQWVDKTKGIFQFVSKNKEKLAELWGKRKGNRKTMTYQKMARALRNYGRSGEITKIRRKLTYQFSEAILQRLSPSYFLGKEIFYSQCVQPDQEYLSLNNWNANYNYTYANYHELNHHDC
The settings on record: protein: recombinant; tags: N-terminal GST; dsDNA, one strand shown. In outline: as §1

The next assay addresses ELF4 (Homo sapiens, UniProt Q99607 1-663). The settings on record: protein: recombinant; tags: N-terminal GST; dsDNA, one strand shown. In outline:
as §1

The target of a further assay is T3, ELK4 (Homo sapiens, UniProt P28324-2 1-405).
T3 sequence: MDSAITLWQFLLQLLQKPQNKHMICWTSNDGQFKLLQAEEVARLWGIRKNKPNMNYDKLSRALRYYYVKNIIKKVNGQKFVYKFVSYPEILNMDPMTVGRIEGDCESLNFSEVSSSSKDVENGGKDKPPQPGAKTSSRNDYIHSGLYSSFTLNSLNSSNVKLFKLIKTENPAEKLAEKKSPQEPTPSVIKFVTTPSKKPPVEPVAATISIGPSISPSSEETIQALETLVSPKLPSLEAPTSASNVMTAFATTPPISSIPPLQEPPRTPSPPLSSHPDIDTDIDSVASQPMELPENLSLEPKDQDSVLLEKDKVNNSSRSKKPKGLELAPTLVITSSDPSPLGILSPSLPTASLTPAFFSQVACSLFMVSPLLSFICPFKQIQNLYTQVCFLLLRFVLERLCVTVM
To be noted: protein: recombinant; tags: N-terminal GST; dsDNA, one strand shown. In outline:
as §1

In the next assay the target is T4, ETV2 (Homo sapiens, UniProt O00321 1-342).
T4 sequence: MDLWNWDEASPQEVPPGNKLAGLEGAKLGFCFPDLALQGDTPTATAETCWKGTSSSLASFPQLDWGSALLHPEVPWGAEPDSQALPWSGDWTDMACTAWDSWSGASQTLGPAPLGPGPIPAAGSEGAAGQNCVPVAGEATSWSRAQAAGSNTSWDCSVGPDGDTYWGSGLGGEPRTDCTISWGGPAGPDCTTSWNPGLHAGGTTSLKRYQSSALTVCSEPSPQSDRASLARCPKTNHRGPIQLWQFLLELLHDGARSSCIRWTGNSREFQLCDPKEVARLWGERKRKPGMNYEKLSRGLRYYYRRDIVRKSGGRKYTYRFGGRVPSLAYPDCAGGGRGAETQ
The settings on record: protein: recombinant; tags: N-terminal GST; dsDNA, one strand shown. In short, it runs like this: as §1

For a further assay, the target named is T5, ELF3 (Homo sapiens, UniProt P78545 1-371).
T5 sequence: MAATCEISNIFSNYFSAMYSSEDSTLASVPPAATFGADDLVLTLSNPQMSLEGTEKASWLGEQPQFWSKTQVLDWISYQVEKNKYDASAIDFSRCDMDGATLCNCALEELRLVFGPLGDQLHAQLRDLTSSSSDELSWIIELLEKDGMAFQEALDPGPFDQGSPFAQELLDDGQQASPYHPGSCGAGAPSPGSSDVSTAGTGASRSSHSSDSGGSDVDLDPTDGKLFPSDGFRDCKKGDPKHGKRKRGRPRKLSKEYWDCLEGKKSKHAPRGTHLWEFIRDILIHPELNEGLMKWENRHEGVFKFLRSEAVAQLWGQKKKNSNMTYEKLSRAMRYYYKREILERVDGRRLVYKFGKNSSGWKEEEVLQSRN
The settings on record: protein: recombinant; tags: N-terminal GST; dsDNA, one strand shown. In short, it runs like this: as §1

Another assay addresses CRX (Homo sapiens, UniProt O43186 1-299). To be noted: protein: recombinant; tags: N-terminal GST; dsDNA, one strand shown. In short, it runs like this: as §1
A further assay concerns the target ETV1 (Homo sapiens, UniProt P50549 1-477). To be noted: protein: recombinant; tags: N-terminal GST; dsDNA, one strand shown. In short, it runs like this: as §1
In another assay the target is T6, ERF (Homo sapiens, UniProt P50548 1-548).
T6 sequence: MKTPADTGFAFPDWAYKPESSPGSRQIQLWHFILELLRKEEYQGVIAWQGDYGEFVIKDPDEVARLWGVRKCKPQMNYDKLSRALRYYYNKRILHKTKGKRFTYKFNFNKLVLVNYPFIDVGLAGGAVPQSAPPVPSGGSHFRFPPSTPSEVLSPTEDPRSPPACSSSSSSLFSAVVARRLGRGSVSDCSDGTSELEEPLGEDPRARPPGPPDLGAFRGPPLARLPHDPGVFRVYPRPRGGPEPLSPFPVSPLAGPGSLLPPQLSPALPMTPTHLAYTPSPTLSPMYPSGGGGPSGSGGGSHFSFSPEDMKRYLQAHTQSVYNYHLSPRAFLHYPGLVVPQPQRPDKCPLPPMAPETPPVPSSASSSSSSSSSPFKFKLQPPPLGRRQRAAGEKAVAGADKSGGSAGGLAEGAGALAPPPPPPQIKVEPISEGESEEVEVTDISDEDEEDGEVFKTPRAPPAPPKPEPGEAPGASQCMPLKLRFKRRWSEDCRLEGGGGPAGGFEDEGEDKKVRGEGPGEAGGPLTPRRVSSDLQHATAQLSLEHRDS
To be noted: protein: recombinant; tags: N-terminal GST; dsDNA, one strand shown. In outline: as §1

The next assay addresses T7, ETV3L (Homo sapiens, UniProt Q6ZN32 1-361).
T7 sequence: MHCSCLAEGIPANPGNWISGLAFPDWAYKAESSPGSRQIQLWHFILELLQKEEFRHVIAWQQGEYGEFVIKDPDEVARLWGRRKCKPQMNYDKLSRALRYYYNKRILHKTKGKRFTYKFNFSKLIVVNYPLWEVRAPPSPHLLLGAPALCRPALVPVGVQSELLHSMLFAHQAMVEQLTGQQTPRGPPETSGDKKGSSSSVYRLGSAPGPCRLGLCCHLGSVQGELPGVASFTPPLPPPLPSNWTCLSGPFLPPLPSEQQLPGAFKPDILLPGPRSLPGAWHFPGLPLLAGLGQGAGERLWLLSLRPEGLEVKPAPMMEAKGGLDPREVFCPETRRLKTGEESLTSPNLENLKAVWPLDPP
To be noted: protein: recombinant; tags: N-terminal GST; dsDNA, one strand shown. In outline:
as §1

The target in another assay is T8, ETS2 (Homo sapiens, UniProt P15036 1-469).
T8 sequence: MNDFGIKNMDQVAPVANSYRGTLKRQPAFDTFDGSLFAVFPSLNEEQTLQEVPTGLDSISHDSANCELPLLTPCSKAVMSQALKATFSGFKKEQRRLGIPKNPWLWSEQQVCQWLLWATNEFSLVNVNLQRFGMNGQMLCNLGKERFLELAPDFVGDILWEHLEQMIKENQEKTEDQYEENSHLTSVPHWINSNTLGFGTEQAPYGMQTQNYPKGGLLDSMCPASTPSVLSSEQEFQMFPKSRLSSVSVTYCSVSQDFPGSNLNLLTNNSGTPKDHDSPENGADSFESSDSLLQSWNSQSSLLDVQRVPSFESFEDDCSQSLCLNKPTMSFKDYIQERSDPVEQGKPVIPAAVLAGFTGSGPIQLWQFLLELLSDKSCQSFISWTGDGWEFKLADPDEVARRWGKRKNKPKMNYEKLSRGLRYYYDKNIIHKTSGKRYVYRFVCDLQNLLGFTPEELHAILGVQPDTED
The settings on record: protein: recombinant; tags: N-terminal GST; dsDNA, one strand shown. In short, it runs like this:
as §1

In another assay the target is T9, SPDEF (Homo sapiens, UniProt O95238 1-335).
T9 sequence: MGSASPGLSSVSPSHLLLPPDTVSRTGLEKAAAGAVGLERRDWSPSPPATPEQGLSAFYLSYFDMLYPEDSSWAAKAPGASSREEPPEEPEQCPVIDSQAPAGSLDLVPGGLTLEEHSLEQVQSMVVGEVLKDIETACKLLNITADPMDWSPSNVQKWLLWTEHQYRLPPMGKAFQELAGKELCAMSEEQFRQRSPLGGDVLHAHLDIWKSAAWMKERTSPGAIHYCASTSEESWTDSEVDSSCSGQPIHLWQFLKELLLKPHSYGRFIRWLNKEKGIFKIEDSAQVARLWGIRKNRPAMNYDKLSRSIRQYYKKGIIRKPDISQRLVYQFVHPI
To be noted: protein: recombinant; tags: N-terminal GST; dsDNA, one strand shown. In short, it runs like this:
as §1

The next assay has as its target T10, ETV7 (Homo sapiens, UniProt Q9Y603 1-341).
T10 sequence: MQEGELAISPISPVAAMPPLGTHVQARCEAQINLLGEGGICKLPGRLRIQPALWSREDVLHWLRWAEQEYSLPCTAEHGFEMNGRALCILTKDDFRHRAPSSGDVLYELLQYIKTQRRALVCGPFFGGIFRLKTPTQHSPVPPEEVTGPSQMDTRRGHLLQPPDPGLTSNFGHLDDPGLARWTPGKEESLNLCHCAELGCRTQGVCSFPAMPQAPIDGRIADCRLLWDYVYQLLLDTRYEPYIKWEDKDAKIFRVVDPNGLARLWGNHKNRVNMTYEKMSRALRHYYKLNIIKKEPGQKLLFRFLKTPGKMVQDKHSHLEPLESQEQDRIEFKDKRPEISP
The settings on record: protein: recombinant; tags: N-terminal GST; dsDNA, one strand shown. In short, it runs like this: as §1

In the next assay the target is T11, ELF5 (Homo sapiens, UniProt Q9UKW6-2 1-255).
T11 sequence: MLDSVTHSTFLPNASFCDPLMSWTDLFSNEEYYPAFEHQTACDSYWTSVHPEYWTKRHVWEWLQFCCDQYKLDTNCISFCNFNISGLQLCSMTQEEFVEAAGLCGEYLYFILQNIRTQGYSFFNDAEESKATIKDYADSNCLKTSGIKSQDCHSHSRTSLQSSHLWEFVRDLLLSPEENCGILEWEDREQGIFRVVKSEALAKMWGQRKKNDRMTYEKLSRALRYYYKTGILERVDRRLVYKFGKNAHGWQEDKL
The settings on record: protein: recombinant; tags: N-terminal GST; dsDNA, one strand shown. In short, it runs like this: as §1

The next assay addresses T12, ETV3 (Homo sapiens, UniProt P41162-2 1-143).
T12 sequence: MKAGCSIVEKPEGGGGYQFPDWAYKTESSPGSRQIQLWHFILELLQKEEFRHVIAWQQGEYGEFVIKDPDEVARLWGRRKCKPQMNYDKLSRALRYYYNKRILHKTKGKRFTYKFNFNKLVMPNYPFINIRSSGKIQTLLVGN
To be noted: protein: recombinant; tags: N-terminal GST; dsDNA, one strand shown. In short, it runs like this:
as §1

In the next assay the target is ETV6 (Homo sapiens, UniProt P41212 1-452). To be noted: protein: recombinant; tags: N-terminal GST; dsDNA, one strand shown. In short, it runs like this:
as §1

For one sequence, binding signal results are on record in article PMC7862700, “An all-to-all approach to the identification of sequence-specific readers for epigenetic DNA modifications on cytosine”.

Sequence of ELF4 (Q99607 whole entry): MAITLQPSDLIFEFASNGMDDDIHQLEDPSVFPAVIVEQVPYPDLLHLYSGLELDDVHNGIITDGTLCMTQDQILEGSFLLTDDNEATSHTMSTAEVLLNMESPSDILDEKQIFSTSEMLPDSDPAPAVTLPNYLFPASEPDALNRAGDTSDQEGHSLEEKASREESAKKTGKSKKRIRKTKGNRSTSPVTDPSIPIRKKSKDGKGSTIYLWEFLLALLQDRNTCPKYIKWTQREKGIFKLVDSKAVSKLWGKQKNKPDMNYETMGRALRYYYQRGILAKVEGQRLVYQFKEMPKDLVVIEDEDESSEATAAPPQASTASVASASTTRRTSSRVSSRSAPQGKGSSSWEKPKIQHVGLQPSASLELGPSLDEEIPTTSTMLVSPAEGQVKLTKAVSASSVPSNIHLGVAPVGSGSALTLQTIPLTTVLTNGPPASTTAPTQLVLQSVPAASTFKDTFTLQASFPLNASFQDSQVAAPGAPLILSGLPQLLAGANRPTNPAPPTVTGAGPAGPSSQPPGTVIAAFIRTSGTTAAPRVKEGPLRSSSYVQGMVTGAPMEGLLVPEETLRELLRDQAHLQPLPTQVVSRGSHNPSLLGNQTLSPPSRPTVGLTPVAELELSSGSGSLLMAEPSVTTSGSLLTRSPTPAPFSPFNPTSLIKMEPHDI
Sequence of ETV6 (P41212 whole entry): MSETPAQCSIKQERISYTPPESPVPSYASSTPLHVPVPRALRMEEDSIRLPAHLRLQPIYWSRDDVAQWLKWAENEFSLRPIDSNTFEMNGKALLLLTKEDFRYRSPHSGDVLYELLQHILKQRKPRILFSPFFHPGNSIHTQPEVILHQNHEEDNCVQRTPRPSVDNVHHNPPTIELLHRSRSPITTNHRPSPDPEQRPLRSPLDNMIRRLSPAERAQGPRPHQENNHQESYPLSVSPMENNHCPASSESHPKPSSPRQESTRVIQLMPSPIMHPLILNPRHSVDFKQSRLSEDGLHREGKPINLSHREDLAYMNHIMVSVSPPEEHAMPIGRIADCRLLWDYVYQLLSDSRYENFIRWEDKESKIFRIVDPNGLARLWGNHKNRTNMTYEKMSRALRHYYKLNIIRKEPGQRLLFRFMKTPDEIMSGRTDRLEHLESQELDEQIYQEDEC
Sequence of ETV5 (P41161 whole entry): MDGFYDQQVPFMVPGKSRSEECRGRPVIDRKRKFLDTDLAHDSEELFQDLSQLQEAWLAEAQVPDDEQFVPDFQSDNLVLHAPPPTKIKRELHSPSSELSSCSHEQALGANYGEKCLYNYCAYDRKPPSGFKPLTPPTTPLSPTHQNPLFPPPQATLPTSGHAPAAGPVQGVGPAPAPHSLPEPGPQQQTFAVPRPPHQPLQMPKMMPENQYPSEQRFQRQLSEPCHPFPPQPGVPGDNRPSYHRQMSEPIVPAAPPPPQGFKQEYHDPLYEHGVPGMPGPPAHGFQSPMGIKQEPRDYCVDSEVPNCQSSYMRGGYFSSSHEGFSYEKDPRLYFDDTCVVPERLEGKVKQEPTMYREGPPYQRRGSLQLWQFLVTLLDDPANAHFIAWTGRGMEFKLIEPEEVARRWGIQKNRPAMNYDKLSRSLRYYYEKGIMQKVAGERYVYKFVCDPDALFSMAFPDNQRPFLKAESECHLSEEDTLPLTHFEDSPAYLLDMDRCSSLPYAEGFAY
Sequence of CRX (O43186 whole entry): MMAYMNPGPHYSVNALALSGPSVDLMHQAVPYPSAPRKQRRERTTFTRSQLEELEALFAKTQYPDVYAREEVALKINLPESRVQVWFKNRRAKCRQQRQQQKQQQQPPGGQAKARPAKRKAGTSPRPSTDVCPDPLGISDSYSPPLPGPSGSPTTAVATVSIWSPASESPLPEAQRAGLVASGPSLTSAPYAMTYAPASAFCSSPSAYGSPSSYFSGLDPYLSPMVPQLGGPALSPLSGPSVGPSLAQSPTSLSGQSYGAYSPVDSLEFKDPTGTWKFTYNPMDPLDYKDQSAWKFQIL
Sequence of ETV1 (P50549 whole entry): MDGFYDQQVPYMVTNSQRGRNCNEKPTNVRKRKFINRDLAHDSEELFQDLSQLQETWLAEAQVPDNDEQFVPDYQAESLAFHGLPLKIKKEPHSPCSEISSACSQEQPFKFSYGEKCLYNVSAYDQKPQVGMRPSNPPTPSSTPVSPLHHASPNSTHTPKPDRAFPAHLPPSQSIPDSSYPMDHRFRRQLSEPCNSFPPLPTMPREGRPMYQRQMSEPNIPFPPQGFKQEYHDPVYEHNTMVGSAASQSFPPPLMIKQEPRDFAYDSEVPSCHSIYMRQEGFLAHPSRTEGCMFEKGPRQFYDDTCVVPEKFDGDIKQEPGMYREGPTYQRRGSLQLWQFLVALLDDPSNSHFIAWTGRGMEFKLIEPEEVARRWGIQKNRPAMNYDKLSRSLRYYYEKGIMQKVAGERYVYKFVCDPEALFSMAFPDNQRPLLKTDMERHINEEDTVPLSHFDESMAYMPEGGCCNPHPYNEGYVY

As for AGCAAT, the binding signal with FEV is 1.08 fold enrichment (6-mer frequency, TF over GST control); with ETV5 it was 1.14 fold enrichment (6-mer frequency, TF over GST control); in the assay with HSF1, 1.1 fold enrichment (6-mer frequency, TF over GST control); with SPIC, 1.05 fold enrichment (6-mer frequency, TF over GST control); with ELF4 it was 1.2 fold enrichment (6-mer frequency, TF over GST control); in the assay with ELK4 it was 1.14 fold enrichment (6-mer frequency, TF over GST control). Also, the binding signal is 1.14 fold enrichment (6-mer frequency, TF over GST control) in the assay with ETV2; 1.13 fold enrichment (6-mer frequency, TF over GST control) in the assay with ELF3; 1.06 fold enrichment (6-mer frequency, TF over GST control) with CRX; 1.09 fold enrichment (6-mer frequency, TF over GST control) with ETV1; 1.1 fold enrichment (6-mer frequency, TF over GST control) in the assay with ERF; 1.03 fold enrichment (6-mer frequency, TF over GST control) with ETV3L. Also, the binding signal was 1.1 fold enrichment (6-mer frequency, TF over GST control) in the assay with ETS2; 1.04 fold enrichment (6-mer frequency, TF over GST control) with SPDEF; 1.25 fold enrichment (6-mer frequency, TF over GST control) with ETV7; 1.08 fold enrichment (6-mer frequency, TF over GST control) with ELF5; 1.18 fold enrichment (6-mer frequency, TF over GST control) with ETV3; 1.14 fold enrichment (6-mer frequency, TF over GST control) with ETV6.
